From PubChem BioAssay (NCATS)
Several values for one entry are separate records, joined by “and”; a condition that tells them apart may be missing. Identical values can stand only once. Records with an inconclusive call do not appear. Entries that show only a call come without a potency. Activity calls are given as the source filed them. Calls come from the whole dose curve; as a rule, active = well fitted curve in the direction sought with a large enough effect; inconclusive = small, poorly fitted or top-dose-only effect, or another doubt; inactive = no such curve, though single readings can be large; an effect the other way counts as inactive or inconclusive.

Legend:
[1] = target: N-terminal Xaa-Pro-Lys N-methyltransferase 1 (Homo sapiens) (UniProt Q9BV86); assay: qHTS Assay for Inhibitors of N-terminal methyltransferase 1 (NTMT1): LOPAC validation of the NTMT1 SAHH-coupled ThioGlo3 Assay (AID 1347143); details: recombinant NTMT1, SAHH-coupled ThioGlo3 fluorescence; series mostly up to 114 µM;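 note: SAH from peptide methylation measured as thiol fluorescence via SAHH coupling and ThioGlo3; nearly all actives have a fitted effect of over 70% in size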
In short: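 Inhibition of NTMT1 methylation of peptide SPKRIA is followed by converting SAH with SAHH and labelling the released thiol with ThioGlo3. Plates are read at 340/450nm before and 30 min after reagent addition, both at room temperature.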

[2] = target: Lysine-specific demethylase 5B (Homo sapiens) (UniProt Q9UGL1); assay: Optimization screen for KDM5B Histone Demethylases FDH coupled qHTS against the LOPAC library (AID 1347166); details: KDM5B demethylation, FDH-coupled NADH fluorescence (FDH is formaldehyde dehydrogenase); series mostly up to 57.5 µM
In short: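 KDM5BDeltaAP (200nM final) preincubated 10 min with compound, then 12.5uM H3K4Me3, 25uM a-ketoglutarate, ascorbate, Fe(II), NAD+ and FDH added; 50mM HEPES pH 7.5, 0.01% Tween-20. NADH fluorescence (340/450 nm) change over 30 min, room temperature.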

Furin (Homo sapiens) = Furin (Homo sapiens) (UniProt P09958); assay: Furin counterscreen qHTS for Zika virus inhibitors (AID 1347149); details: furin enzymatic counterscreen, fluorogenic substrate; series mostly up to 57.5 µM;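 note: purified recombinant full-length human furin enzyme at 5 nM; fluorescence gain from furin cutting a BOC-RVRR-AMC peptide substrate over 15 min; top concentration of the series differs between compounds; nearly all actives have a fitted effect of over 70% in size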
In short: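 Fluorogenic cleavage of BOC-RVRR-AMC (2 microM final, Km ~15 µM) was monitored (ex 340, em 450 nm) at 37C after 15 min RT preincubation of 5 nM furin with compounds in HEPES pH 7.0 buffer with CaCl2 and Triton X-100. Percent inhibition was fitted to a 4-parameter Hill curve.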

[3] = Confirmatory screen GU Rhodamine qHTS for Zika virus inhibitors qHTS (AID 1347157); details: purified enzyme assay, Rhodamine110 substrate fluorescence, 15 min; note: potency is the fitted concentration of half-maximal effect; nearly all actives have a fitted effect of over 70% in size
In short: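 In dose–response format, inhibition of unlinked protease (25 nM) was measured with 1.5 microM bis-peptide Rhodamine110 substrate. Aprotinin served as the intraplate control.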

[4] = Confirmatory screen NINDS Rhodamine qHTS for Zika virus inhibitors (AID 1347161); details: purified enzyme assay, Rhodamine110 substrate fluorescence, 15 min; series mostly up to 114 µM; note: potency is the fitted concentration of half-maximal effect; nearly all actives have a fitted effect of over 60% in size
In short: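 Aprotinin served as in-plate control. Conditions: 25 nM linked NS2B-NS3, pH 8.0 Tris buffer, titrated compounds, 15 min preincubation and 15 min reaction with 1.5 microM Rhod110 substrate at room temperature.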

[5] = system: Zika virus NS2B-NS3 protease (linked); assay: 384 well plate NINDS AMC confirmatory qHTS for Zika virus inhibitors (AID 1347163); details: Recombinant NS2B-NS3 protease, Ac-VKTGKR-AMC fluorescence; series mostly up to 1 mM;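 note: linked protease at 5 30 or 60 nM final depending on run; fluorescence of AMC released from Ac-VKTGKR-AMC peptide cleaved by the protease; top concentration of the series differs between compounds; nearly all actives have a fitted effect of over 50% in size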
In short: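 Linked NS2B-NS3 protease (final 5 nM, 30 nM or 60 nM) was preincubated with compounds (final up to 1 mM) for ~15 minutes. Ac-VKTGKR-AMC substrate (final 30 microM) then reacted for 25 minutes at room temperature in the dark. Fluorescence (ex 355/em 460 nm) was normalized to no-enzyme and no-inhibitor controls.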

[6] = system: Zika virus NS2B-NS3 protease (linked construct); assay: 384 well plate NINDS Rhodamine confirmatory qHTS for Zika virus inhibitors (AID 1347164); details: rhodamine-110 peptide substrate fluorescence; series mostly up to 1 mM; note: potency is the fitted concentration of half-maximal effect; nearly all actives have a fitted effect of over 65% in size
In short: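 Cleavage of Ac-LKRR-Rhodamine 110 (10 microM final) by linked protease (final 5, 30 or 60 nM) was followed as fluorescence at 485/538 nm after 25 min, room temperature, dark. Compounds preincubated ~15 min.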

[7] = Tertiary RLuc qRT-PCR qHTS assay for Zika virus inhibitors (AID 1347169); details: infected Vero cells, reporter luminescence, 48-72 h; series mostly up to 5.25 µM; note: nearly all actives have a fitted effect of over 55% in size; note: potency is the fitted concentration of half-maximal effect
In short: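 Inhibition of ZIKV-RLuc replication in Vero cells, read as Renilla luminescence 1-1.5 hrs after live-cell substrate addition, following 48-72 hrs infection at MOI 1-2 in presence of compound.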

[8] = system: Zika virus NS2B-NS3 protease; assay: Primary screen GU AMC qHTS for Zika virus inhibitors (AID 1347154); details: Zika NS2B-NS3 unlinked protease, AMC fluorogenic substrate; series mostly up to 54.1 µM; note: nearly all actives have a fitted effect of over 70% in size
In short: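 Fluorogenic AMC-substrate cleavage by noncovalent NS2B-NS3 protease complex (25 nM, pH 8.0 Tris buffer with Tween 20) followed for 15 minutes at room temperature (~20% conversion). Percent inhibition from ex340/em450 signal change, fitted by 4-parameter Hill equation.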

[9] = system: Zika virus NS2B-NS3 protease (unlinked complex); assay: Primary screen GU Rhodamine qHTS for Zika virus inhibitors: Unlinked NS2B-NS3 protease assay (AID 1347159); details: Recombinant ZIKV NS2B-NS3 protease, Rhodamine110 substrate fluorescence; series mostly up to 107 µM; note: nearly all actives have a fitted effect of over 60% in size
In short: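 Noncovalent NS2B hydrophilic domain/NS3 protease complex (25 nM final) in 10 mM Tris-HCl pH 8.0, 0.01% Tween 20, preincubated 15 min with compounds (up to 114 microM), then 1.5 microM Rhodamine110 substrate. Fluorescence change over 15 min fitted to 4-parameter Hill.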

[10] = system: Zika virus NS2B-NS3 protease (linked construct); assay: Primary screen NINDS Rhodamine qHTS for Zika virus inhibitors (AID 1347160); details: purified NS2B-NS3 protease, Rhodamine110 substrate fluorescence; series mostly up to 57.1 µM; note: nearly all actives have a fitted effect of over 55% in size
In short: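 Purified NS2B-NS3 protease with the NS2B hydrophilic domain joined by a flexible linker (25 nM) in 10 mM Tris-HCl pH 8.0, 0.01% Tween 20, preincubated 15 min at RT with compound; Rhodamine110 peptide substrate 1.5 µM; fluorescence change over 15 min; 4-parameter Hill fit.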

[11] = Vero cells viability qHTS for Zika virus inhibitors (AID 1347167); details: cytotoxicity counter-screen (Zika); series mostly up to 45.9 µM
In short: (§1)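 Compounds were tested in concentration series on cells grown in DMEM containing 4% FBS. After 24 to 48 hours, cellular ATP was measured by luminescence with CellTiter Glo.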

[12] = HepG2 cells viability qHTS for Zika virus inhibitors (AID 1347168); details: Zika counter-screen; series mostly up to 45.9 µM
In short: as §1

[13] = OV-KATE Cancer Cell Toxicity qHTS against the NCATS CANVASS Library (AID 1347345); details: OV-KATE cells viability, CellTiter-Glo luminescence, 72 h; series mostly up to 38.3 µM
In short: (§2)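 Viability read-out: CellTiter-Glo luminescence after 72 h compound exposure at 37 °C/5% CO2. Cells plated at 1000/well, 4 h pre-incubation; 11-point titration. Bortezomib served as control.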

[14] = HPAF-II Cancer Cell Toxicity qHTS against the NCATS CANVASS Library (AID 1347346); details: HPAF-II viability, CellTiter-Glo ATP luminescence, 72 h; series mostly up to 38.3 µM; note: nearly all actives have a fitted effect of over 55% in size
In short: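 Luminescence from CellTiter-Glo, added after 72 h compound exposure and a 15 min room-temperature incubation, served as the viability readout. HPAF-II cells (1000/well) received an 11-point concentration series.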

[15] = UWB1.289 Cancer Cell Toxicity qHTS against the NCATS CANVASS Library (AID 1347347); details: UWB1.289 viability, CellTiter-Glo luminescence, 72 h; series mostly up to 38.3 µM; note: nearly all actives have a fitted effect of over 60% in size
In short: as §2

Sequence of Furin (Homo sapiens) (P09958 whole entry, looked up): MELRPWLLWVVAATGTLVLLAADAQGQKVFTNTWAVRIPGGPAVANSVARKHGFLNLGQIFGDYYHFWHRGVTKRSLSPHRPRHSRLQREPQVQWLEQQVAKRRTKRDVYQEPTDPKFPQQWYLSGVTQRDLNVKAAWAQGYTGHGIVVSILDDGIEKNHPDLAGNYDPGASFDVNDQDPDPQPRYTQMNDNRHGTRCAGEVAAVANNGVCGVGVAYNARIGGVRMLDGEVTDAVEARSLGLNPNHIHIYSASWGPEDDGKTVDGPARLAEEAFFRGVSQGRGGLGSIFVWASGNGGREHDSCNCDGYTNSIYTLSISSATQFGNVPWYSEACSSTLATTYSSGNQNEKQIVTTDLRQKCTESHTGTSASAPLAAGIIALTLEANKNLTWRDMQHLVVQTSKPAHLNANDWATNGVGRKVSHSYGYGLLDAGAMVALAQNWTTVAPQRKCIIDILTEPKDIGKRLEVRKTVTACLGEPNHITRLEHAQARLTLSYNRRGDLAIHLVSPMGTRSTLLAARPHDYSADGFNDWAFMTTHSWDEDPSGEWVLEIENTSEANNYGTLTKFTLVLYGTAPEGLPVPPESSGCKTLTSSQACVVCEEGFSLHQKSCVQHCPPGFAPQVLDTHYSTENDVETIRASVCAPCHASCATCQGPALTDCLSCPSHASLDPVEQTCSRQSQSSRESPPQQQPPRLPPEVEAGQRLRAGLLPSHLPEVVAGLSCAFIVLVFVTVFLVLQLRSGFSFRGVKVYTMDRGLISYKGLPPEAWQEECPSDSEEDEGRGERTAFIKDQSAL
Sequence of N-terminal Xaa-Pro-Lys N-methyltransferase 1 (Homo sapiens) (Q9BV86 whole entry, looked up): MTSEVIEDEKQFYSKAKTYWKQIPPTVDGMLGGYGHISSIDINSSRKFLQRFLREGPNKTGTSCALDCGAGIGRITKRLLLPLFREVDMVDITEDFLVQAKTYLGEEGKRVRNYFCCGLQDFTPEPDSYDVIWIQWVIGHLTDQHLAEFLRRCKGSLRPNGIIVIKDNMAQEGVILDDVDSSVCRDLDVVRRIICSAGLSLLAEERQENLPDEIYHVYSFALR
Sequence of Lysine-specific demethylase 5B (Homo sapiens) (Q9UGL1 whole entry, looked up): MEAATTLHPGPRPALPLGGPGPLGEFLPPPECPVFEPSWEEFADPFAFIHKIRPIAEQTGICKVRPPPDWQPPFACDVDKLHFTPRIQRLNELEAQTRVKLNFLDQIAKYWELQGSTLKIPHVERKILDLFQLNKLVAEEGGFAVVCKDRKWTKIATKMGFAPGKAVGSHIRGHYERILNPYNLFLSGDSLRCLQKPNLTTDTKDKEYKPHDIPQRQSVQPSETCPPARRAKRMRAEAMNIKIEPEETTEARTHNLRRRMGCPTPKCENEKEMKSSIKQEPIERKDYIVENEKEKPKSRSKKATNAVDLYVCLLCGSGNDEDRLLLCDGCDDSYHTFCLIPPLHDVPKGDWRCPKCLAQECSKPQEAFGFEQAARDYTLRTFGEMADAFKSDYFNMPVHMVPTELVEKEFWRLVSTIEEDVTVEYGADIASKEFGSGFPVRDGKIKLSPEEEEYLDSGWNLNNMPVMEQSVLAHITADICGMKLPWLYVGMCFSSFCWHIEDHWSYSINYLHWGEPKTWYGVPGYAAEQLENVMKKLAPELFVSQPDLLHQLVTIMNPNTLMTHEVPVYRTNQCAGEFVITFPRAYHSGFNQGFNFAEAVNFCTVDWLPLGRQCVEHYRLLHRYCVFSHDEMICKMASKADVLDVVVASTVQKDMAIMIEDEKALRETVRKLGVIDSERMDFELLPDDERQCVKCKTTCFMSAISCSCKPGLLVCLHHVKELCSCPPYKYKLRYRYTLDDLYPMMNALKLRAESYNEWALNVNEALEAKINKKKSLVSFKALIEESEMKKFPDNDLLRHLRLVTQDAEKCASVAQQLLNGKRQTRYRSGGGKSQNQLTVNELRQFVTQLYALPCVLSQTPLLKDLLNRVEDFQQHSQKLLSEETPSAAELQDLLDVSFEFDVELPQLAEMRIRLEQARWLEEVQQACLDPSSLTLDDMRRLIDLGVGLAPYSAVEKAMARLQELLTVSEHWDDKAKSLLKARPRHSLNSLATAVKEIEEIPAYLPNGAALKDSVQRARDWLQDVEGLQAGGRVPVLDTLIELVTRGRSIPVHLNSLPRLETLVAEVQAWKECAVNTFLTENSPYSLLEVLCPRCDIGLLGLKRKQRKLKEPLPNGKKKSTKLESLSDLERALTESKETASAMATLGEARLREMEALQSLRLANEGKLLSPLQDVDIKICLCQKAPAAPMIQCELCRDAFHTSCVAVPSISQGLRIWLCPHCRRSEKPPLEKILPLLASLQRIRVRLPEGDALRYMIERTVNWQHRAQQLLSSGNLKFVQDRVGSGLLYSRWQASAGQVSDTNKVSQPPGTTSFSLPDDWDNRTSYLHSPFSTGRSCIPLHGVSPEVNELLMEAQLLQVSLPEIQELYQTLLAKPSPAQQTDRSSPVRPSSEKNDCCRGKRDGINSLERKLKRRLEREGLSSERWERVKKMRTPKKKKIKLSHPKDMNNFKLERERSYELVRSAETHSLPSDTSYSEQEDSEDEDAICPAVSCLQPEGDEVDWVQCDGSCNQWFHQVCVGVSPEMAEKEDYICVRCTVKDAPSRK

Structure (SMILES): Nc1cc(Cl)c(NC2=NCCN2)c(Cl)c1
- Potency [1]: inactive
- outcome [2]: inactive

Structure (SMILES): Oc1c(Cl)cc(Cl)cc1Sc1cc(Cl)cc(Cl)c1O
- Potency (Furin (Homo sapiens)): inactive
- Potency [3]: 22.4 µM (active)
- Potency [4]: 7.08 µM (active)
- outcome [5]: inactive
- Potency [6]: 200 µM (active)
- Potency [7]: inactive

Structure (SMILES): N[C@H](CO)C(=O)O
- Potency [1]: inactive
- outcome [2]: inactive

Structure (SMILES): CC(C)(C)CC(C)(C)c1ccc(OCCOCC[N+](C)(C)Cc2ccccc2)cc1
- Potency (Furin (Homo sapiens)): inactive
- Potency [8]: inactive
- outcome [9]: inactive
- outcome [10]: inactive
- Potency [11]: inactive
- Potency [12]: inactive
- Potency [7]: 33 µM (active) and 13.1 µM (active) and 10.4 µM (active)

Structure (SMILES): CN1CCC[C@@H]1c1cccnc1
- outcome [13]: inactive
- outcome [14]: inactive
- outcome [15]: inactive
